The entries come from a sample that favours hits as a whole.
RORg inh = inhibitors of mouse ROR gamma transcriptional activity; Drosophila S2 Gal4-RORgamma UAS-luciferase reporter, 20 h; Potency, µM (doses to about 53.6 µM), usual class: inhibitors; 310,000 compounds, 5.4% hits; AID 2551; note: nearly all actives have a fitted effect of over 60% in size
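In this cell-based reporter format, copper sulfate (700 uM final) drives Gal4–ROR gamma fusion expression from a metallothionein promoter in Drosophila Schneider cells; compounds preincubated 1 hr, reporter read after 20 hr at ambient temperature.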
ERG-DNA inh = inhibitors of human ERG Ets domain-DNA interaction; fluorescence polarization, His-ERG Ets domain / labelled DNA; P11308; Potency, µM (titrated, usually from 76.9 µM), hits mostly inhibitors; AID 624246; 370,000 compounds, 0.028% hits; active = well fitted inhibition curve with a large enough effect in the polarisation, with a control signal flat; inconclusive = small, poorly fitted or top-dose-only effect, or effect the other way, or a change in a side signal; inactive = no such curve, though single readings can be large or run the other way; the % refers to the polarisation;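 note: polarization taken with two DNA probes labelled with fluorescein and Texas red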
Target sequence (P11308 whole entry, looked up, the tested form may be a part): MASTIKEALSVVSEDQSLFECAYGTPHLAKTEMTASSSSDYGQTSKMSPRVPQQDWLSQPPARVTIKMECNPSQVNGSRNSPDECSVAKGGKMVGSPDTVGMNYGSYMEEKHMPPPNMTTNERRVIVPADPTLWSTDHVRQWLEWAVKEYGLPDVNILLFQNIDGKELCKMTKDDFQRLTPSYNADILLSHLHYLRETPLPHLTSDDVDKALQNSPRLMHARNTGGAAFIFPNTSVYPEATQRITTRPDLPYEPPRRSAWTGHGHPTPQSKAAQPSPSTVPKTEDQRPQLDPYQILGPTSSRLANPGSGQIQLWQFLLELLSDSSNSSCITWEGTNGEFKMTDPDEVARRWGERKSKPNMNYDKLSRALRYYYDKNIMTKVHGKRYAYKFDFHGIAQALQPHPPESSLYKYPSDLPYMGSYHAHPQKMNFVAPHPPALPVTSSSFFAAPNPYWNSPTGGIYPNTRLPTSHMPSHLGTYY
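His-tagged ERG Ets domain (1 uM in the protein solution; 300mM KCl, 50mM Tris-HCl, 1mM EDTA, 1mM DTT, pH 7.5) received compound, then a probe mix of 5 nM fluorescein-DNA and 100nM Texas-615-DNA. Fluorescence polarization was read for both dyes.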
VP16 counter = counter-screen for ROR gamma inhibitors: Gal4-VP16 reporter | Drosophila S2 Gal4-VP16 UAS-luciferase, luminescence, 20 h | Potency, µM (series often up to 53.6 µM), hits mostly inhibitors | 310,000 compounds, 3.5% hits | AID 2546;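 note: Gal4-VP16 expression switched on by copper sulfate through the metallothionein promoter; nearly all actives have a fitted effect of over 50% in size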
Giardia kill = kills Giardia lamblia; Giardia lamblia trophozoite viability; activity change, % at 7.66 µM, hits read low; 340,000 compounds, 0.15% hits; in the data active = activity change below about -80%; inconclusive = between about -30% and that limit;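 note: parasites exposed to compound for two days anaerobically before the ATP read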
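Compounds were tested on trophozoites seeded at 100 cells/well and held 48 hrs at 37 deg C anaerobically. An ATP-based luminescent kit measured the remaining live cells.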
Integrin act MD = activates integrin-mediated alleviation for muscular dystrophy; alpha7betagal myoblasts, beta-gal FDG fluorescence, 48 h; Potency, µM (doses to about 38.3 µM), most hits filed as activators; 350,000 compounds, 0.064% hits; AID 624291; note: nearly all actives have a fitted effect of over 60% in size
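alpha7betagal+/- myoblasts (passage 13, 250/well) treated 48 h at 37C with compounds at 1:260 dilution of DMSO stock. Lysed, then beta-galactosidase activity read as FDG fluorescence (ex 480/em 540) after 30 min, with pre-read for autofluorescence.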
Each line names hits and unclear results; the compound was inactive in the other large screens. Unless noted, calls come from the whole dose curve; as a rule, active = well fitted curve in the direction sought with a large enough effect; inconclusive = small, poorly fitted or top-dose-only effect, or another doubt; inactive = no such curve, though single readings can be large; an effect the other way counts as inactive or inconclusive.

Cc1ccc(C(=O)NCC(=O)Nc2ccccc2C(F)(F)F)cc1	none
Cc1cc(C)nc(SC2CC(=O)N(c3ccc(Cl)cc3)C2=O)n1 (centres undefined)	RORg inh 14µM, Integrin act MD inconclusive
Cc1ccccc1NC(=S)N1CCN(c2ccccc2C)CC1	RORg inh 2.82µM, VP16 counter 5.62µM
Cc1ccc(/C=N/n2cc(-c3ccccc3)[nH]c2=S)s1	RORg inh 0.45µM, VP16 counter 5µM
O=C(O)c1ccccc1C(=O)NNc1cccc(Cl)n1	none
Cc1cc(/C=C2\Sc3ccccc3N2C)cc(C)[n+]1CC1CCCO1 (centres undefined)	RORg inh 2.8µM, VP16 counter 2µM
COc1ccc(Cn2ccc(=O)c(Cc3c(Cl)cccc3Cl)c2C)cc1	RORg inh 16µM, VP16 counter 16µM
COc1ccc2[nH]c3c(C)c4ccncc4c(C)c3c2c1	RORg inh 3.2µM, ERG-DNA inh inconclusive, VP16 counter 4.5µM
Cc1ccc(Cl)cc1NC(=O)Nc1cccs1	RORg inh 14µM
COc1ccc(OC)c(-n2c(-c3ccccc3)n[nH]c2=S)c1	RORg inh 10µM, VP16 counter inconclusive
Cc1ccc(CNC(=O)C(CC(C)C)OC(=O)c2ccco2)cc1 (centres undefined)	none
CC(C)Cc1ccc(C(C)C(=O)OCC(=O)c2c[nH]c3ccccc23)cc1 (centres undefined)	RORg inh inconclusive, VP16 counter 18µM (no result: ERG-DNA inh)
COc1ccccc1CNC(=O)CCCc1nnc2n(CC(C)C)c(=O)c3sccc3n12	none (no result: RORg inh, VP16 counter, Giardia kill, Integrin act MD)
CC(C)Cc1ccc(C(C)C(=O)Nc2nccs2)cc1 (centres undefined)	RORg inh 13µM, VP16 counter inconclusive (no result: ERG-DNA inh)
O=C(Nc1nnc(-c2ccc(Cl)cc2)o1)C1CCCCC1	none
CC1=CC(C)(C)NC(=S)N1c1cccc2ccccc12	RORg inh inconclusive, VP16 counter 5.01µM
COc1ccc(-c2coc(CCC(=O)N3CCN(c4cc(C)ccc4C)CC3)n2)cc1	none (no result: RORg inh, VP16 counter)
COc1ccc(S(=O)(=O)N(C)C[C@H]2Oc3c(NC(=O)NC4CCCCC4)cccc3C(=O)N([C@H](C)CO)C[C@@H]2C)cc1	none (no result: RORg inh, VP16 counter)
O=S(=O)(c1ccccc1)N1CCN(c2cc(-c3ccccc3)nc3ncnn23)CC1	RORg inh inconclusive, VP16 counter 5.6µM
COCCNc1nnc(SCC(=O)c2c[nH]c3ccccc23)s1	RORg inh inconclusive, VP16 counter 35µM
C=CCn1c(Cc2cccs2)nnc1SCC(=O)c1cccc(Br)c1	none
COc1ccc(-c2cc(-c3n[nH]c(=S)n3-c3ccccc3OC)[nH]n2)cc1	RORg inh inconclusive, VP16 counter inconclusive (no result: ERG-DNA inh)
O/N=C1\CCCc2ccccc21	none
Nc1nc(Nc2ccccc2)nc2ccccc12	RORg inh inconclusive, VP16 counter inconclusive, Giardia kill inconclusive
Cc1c(N=Nc2c(-c3ccc([N+](=O)[O-])cc3)[nH]n(C(N)=S)c2=O)cccc1[N+](=O)[O-]	RORg inh 0.708µM, VP16 counter inconclusive
C=CC[C@@H]1C=C[C@H](Oc2ccc(C)cc2)[C@H](COC(=O)NCc2cccc3ccccc23)O1	none (no result: ERG-DNA inh, Giardia kill, Integrin act MD)
N#C/C(=N\Nc1ccc(S(=O)(=O)N2CCCCCC2)cc1)C(N)=S	RORg inh 11.2µM, VP16 counter inconclusive
CC(=O)c1ccc(N/C=C\C(=O)c2ccc(C)cc2)cc1	none
S=c1[nH]nc(-c2cc(-c3ccco3)[nH]n2)n1-c1cccc2ccccc12	none
CN(C)C(CNC(=O)Nc1cccc(Cl)c1)c1cccnc1 (centres undefined)	none
CNCc1ccccc1Sc1cc(O)ccc1O	RORg inh 16µM, VP16 counter inconclusive
C/C(=N\O)c1c(O)cc(-c2ccccc2)n(-c2ccccc2)c1=O	RORg inh inconclusive
O=C(CSc1ccc(-c2ccccn2)nn1)NCc1ccc(F)cc1	none
O=C(O)c1ccccc1SC1CC(=O)N(c2ccc3c(c2)OCO3)C1=O (centres undefined)	RORg inh 3.2µM, VP16 counter inconclusive
CC(C)(C)c1cc(C(=O)Nc2ccc(F)cc2)n(Cc2ccc(F)cc2)n1	RORg inh 11µM, VP16 counter inconclusive
O=C(NCCCc1cnc[nH]1)NCCCN(Cc1ccc(Cl)cc1)c1ccc(Br)cn1	none (no result: RORg inh, ERG-DNA inh, VP16 counter, Integrin act MD)
CCOc1cccc(/C=C/c2ccc3cccc(O)c3n2)c1O	RORg inh 3.55µM, VP16 counter inconclusive
CCc1c(O)c(/C(C)=N\O)c(=O)n(-c2ccccc2)c1-c1ccccc1	RORg inh inconclusive, VP16 counter 35µM
CCOc1cc(/C=C\[N+](=O)[O-])ccc1OCC(=O)Nc1ccccc1C	RORg inh 1.1µM, VP16 counter 1.8µM
COc1ccc(S(=O)(=O)N2CCCCC2)cc1NC(=O)c1ccc([N+](=O)[O-])o1	Giardia kill -95
c1ccc(-c2nc(-c3cccs3)c(NC3CCCCC3)o2)cc1	none (no result: ERG-DNA inh, Giardia kill, Integrin act MD)
CC(C)C[C@H](NC(=O)c1nc[nH]c1C(=O)N1CCNCC1)C(=O)OCc1ccccc1	none (no result: RORg inh, VP16 counter)
CCOc1ccc(NC(=O)COc2ccc(C(=O)NCCc3ccccc3)cc2)cc1	none
CC(C)=CCC/C(C)=C/C=N/NC(=O)c1ccc([N+](=O)[O-])cc1	RORg inh 3.55µM, VP16 counter 2.82µM
CN1CCN(c2ccc(-c3ccc4ccccc4n3)cc2)CC1	RORg inh 0.316µM, VP16 counter inconclusive, Giardia kill inconclusive
CCCCc1nc2ccccc2c(N)c1CCC (tested in a mixture with another compound)	Integrin act MD 11.2µM
CN(C)CC[C@H](c1ccc(Br)cc1)c1ccccn1	none (no result: ERG-DNA inh, Giardia kill, Integrin act MD)
COc1ccc(OC)c(/C=C/C(=O)c2ccc3c(c2)OCCO3)c1	RORg inh 10µM
Cc1ccc(-n2c(-c3cc(-c4ccco4)[nH]n3)n[nH]c2=S)c(Br)c1	RORg inh 8.9µM
CC(OC(=O)c1ccc(Cl)nc1)C(=O)Nc1ccc2c(c1)OCO2 (centres undefined)	none (no result: RORg inh, VP16 counter)
COC(=O)c1cc(NC(=S)NC(=O)c2ccccc2)ccc1N1CCOCC1	RORg inh 18µM, VP16 counter inconclusive
CC1CCCN(S(=O)(=O)c2ccc(C(=O)Nc3nnc(-c4ccco4)o3)cc2)C1 (centres undefined)	RORg inh 1.1µM, VP16 counter 0.5µM
c1ccc(-n2ncc3c(NC4CCCCCC4)ncnc32)cc1	Giardia kill inconclusive
O=C(NCC1CCCO1)/C(=C\c1ccccc1F)NC(=O)c1ccccc1 (centres undefined)	none
Cc1cc(=O)[nH]c(NN=C2CCC(C(C)(C)C)CC2)n1 (centres undefined)	none
CCOC(=O)C1(Cc2ccc(Cl)cc2)CCN(C(=O)c2cscn2)CC1	none
